Drawing on PubChem BioAssay (EPA / NIEHS), this text covers AC50 and outcome for 19 molecules.

The nature of experiment [1]: APR_HepG2_CellLoss_72hr: Apredica 72-hour HepG2 Assay for Cell Loss (AID 2282915). The note with it: high-content imaging. In a few lines:
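Cell number comes from Hoechst 33342-labelled nuclei, imaged at 20x after 3.7% formaldehyde fixation. Dosing was 0.39–200 uM, ten concentrations in duplicate, 0.5% DMSO final, for 72 h. Bidirectional fit relative to DMSO baseline.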

A short description of experiment [2]: APR_HepG2_P-H2AX_72hr: Apredica 72-hour HepG2 Assay for H2AX Phosphorylation (AID 2282916).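 Further: phospho-histone H2A.x immunostain intensity per cell marking DNA damage.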 The note with it: imaging, actives raise or lower the signal. In a few lines:
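HepG2; cpd 0.39–200 uM ×10 conc, duplicates; 0.5% DMSO; 72 hr. Fix 3.7% formaldehyde 30 min RT, 0.5% Triton X-100 10 min. Anti-phospho-H2A.x 1:200 + Hoechst 2 ug/mL, 60 min RT; ArrayScan imaging.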

Experiment [3] in a line: APR_HepG2_MitoMembPot_72hr: Apredica 72-hour HepG2 Assay for Mitochondrial Membrane Potential (AID 2282917). The note with it: imaging, actives raise or lower the signal. In a few lines: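 Membrane potential read by MitoTracker Red CMXRos (250 nM, 30 min, pre-fixation) fluorescence imaging of HepG2 after 72 hr exposure. Ten concentrations, 0.39–200 uM, duplicate wells, 0.5% DMSO; fitted in both directions against DMSO baseline.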

Experiment [4] is described as follows: APR_HepG2_MitoticArrest_72hr: Apredica 72-hour HepG2 Assay for Mitotic Arrest (AID 2282918). The note with it: high-content imaging, actives raise or lower the signal. In a few lines:
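Read-out is phospho-histone H3 immunofluorescence with Hoechst nuclear segmentation, imaged at 20x. Human HepG2 liver cells received ten concentrations (0.39–200 uM, final DMSO 0.5% v/v) for 72 hr before fixation. Gain or loss of signal was fitted relative to DMSO.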

Experiment [5] in a line: APR_HepG2_MicrotubuleCSK_72hr: Apredica 72-hour HepG2 Assay for Microtubule CSK Stabilty (AID 2282919). The note with it: HepG2 microtubule cytoskeleton, high-content imaging, actives raise or lower the signal. In a few lines:
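Read-out is tubulin fluorescence intensity from high-content imaging of HepG2 cells, with nuclei identified by Hoechst 33342. Treatment lasts 72 h at 0.39–200 uM, and curves are fitted bidirectionally against the DMSO negative control.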

Experiment [6] can be described thus: APR_HepG2_P-H2AX_24hr: Apredica 24-hour HepG2 Assay for H2AX Phosphorylation (AID 2282920). The note with it: high-content imaging, actives raise or lower the signal. In a few lines: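 HepG2, 24 hr, cpd 0.39–200 uM (10 conc, duplicate), DMSO 0.5% v/v final. Fix 3.7% formaldehyde, Triton X-100 permeabilize, anti-phospho-H2A.x 1:200 + Hoechst 2 ug/mL. Imaged, bidirectional fit vs DMSO.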

A short description of experiment [7]: APR_HepG2_p53Act_72hr: Apredica 72-hour HepG2 Assay for p53 Activation (AID 2282923).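 Further: average cellular p53 protein immunofluorescence intensity in HepG2 cells.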 The note with it: high-content imaging, actives raise or lower the signal. The gist of the method: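 10-pt conc. 0.39–200 uM, duplicate, 0.5% DMSO; 72 hr exposure; 3.7% formaldehyde fix, 0.5% Triton perm; sheep anti-p53/Cy5 + Hoechst; ArrayScan 20x, 6 images/well; gain/loss fit vs DMSO.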

Experiment [8] is described as follows: APR_HepG2_MitoMass_72hr: Apredica 72-hour HepG2 Assay for Mitochondrial Mass (AID 2282924).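 Further: MitoTracker Red CMXRos stain intensity per cell imaged as mitochondrial mass.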 The note with it: high-content imaging, actives raise or lower the signal. In a few lines: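 HepG2, 72 hr cmpd, 10 conc 0.39–200 uM in dup, DMSO 0.5% v/v. MitoTracker Red CMXRos 250 nM 30 min pre-fix; formaldehyde 3.7% fix 30 min RT. HCS imaging, gain/loss fit vs DMSO.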

Experiment [9] can be described thus: APR_HepG2_StressKinase_24hr: Apredica 24-hour HepG2 Assay for Stress Kinase (AID 2282922). The note with it: HepG2 stress kinase (phospho-c-Jun) imaging, actives raise or lower the signal. The gist of the method:
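HepG2, 24 hr dosing, 0.39–200 uM in duplicate, 0.5% DMSO; formaldehyde fix (3.7%), 0.5% Triton X-100; anti-phospho-c-Jun + Cy3 secondary, Hoechst counterstain; ArrayScan imaging; bidirectional curve fit vs DMSO baseline.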

Active and inactive are the calls of the source. How the source made its calls: active means hit-call score of the fitted dose curve at least 0.9, where 1 is the maximum; inactive means score below 0.9.

As a reminder, the AC50 is the concentration at which the activity in the assay is half-maximal. On to `CC(C)N1C(=O)N(c2ccccc2)CSC1=NC(C)(C)C`, for which the AC50 was 42.5 µM (active) in experiment [1], 32.6 µM (active) in experiment [5] and 111 µM (active) in [6]. The outcome in experiment [2], in experiment [3], in [4], in experiment [7] and in experiment [8] was inactive.

On to `CCCC(=NOCC)C1=C(O)CC(CC(C)SCC)CC1=O` (stereo unspecified), for which the molecule was called inactive in experiment [1], in experiment [2], in [3], in experiment [4], in experiment [5] and in experiment [6]. Moreover, the molecule was classed as inactive in experiment [7] and in [8].

For the molecule `Cc1cc(C)nc(Nc2ccccc2)n1`, the AC50 in experiment [1] was 46.3 µM (active). Besides, the outcome in [2], in [3], in [4], in experiment [5], in [6] and in [7] was inactive. Also, the call in [8] was inactive.

For `CCSC(=O)N1CCCCCC1`, the call in experiment [1], in experiment [2], in experiment [3], in experiment [4], in experiment [5] and in [6] was inactive. Moreover, the molecule was classed as inactive in experiment [7] and in experiment [8].

As to `CCOc1cc(C(C)(C)C)ccc1C1COC(c2c(F)cccc2F)=N1` (stereo unspecified), the figures for the AC50 in experiment [1] and in experiment [5] were 103 µM (active) and 47.2 µM (active), respectively. Further, the outcome in experiment [2], in [3], in experiment [4], in experiment [6], in [9] and in experiment [8] was inactive.

Take `Nc1c(Cl)c(F)nc(OCC(=O)O)c1Cl`: the molecule was called inactive in experiment [1], in experiment [2], in [3], in experiment [4], in [5] and in [6]. The call in experiment [7] and in experiment [8] was inactive.

With `Clc1cccc(C(Cl)(Cl)Cl)n1`, the molecule was classed as inactive in [1], in [2], in [3], in experiment [4], in experiment [5] and in [6]. Besides, the molecule was classed as inactive in experiment [7] and in [8].

Take `Cc1nc(N(C)C)nc(OC(=O)N(C)C)c1C`: the outcome in [1], in experiment [2], in experiment [3], in experiment [4], in [5] and in experiment [6] was inactive. The call in [8] was inactive.

On to `CCNC(=O)NC(=O)C(C#N)=NOC`, for which the molecule was classed as inactive in experiment [1], in experiment [2], in experiment [3], in [4], in experiment [5] and in [6]. Also, the molecule was classed as inactive in experiment [9] and in experiment [8].

Turning to `CCC(C)n1c(=O)[nH]c(C)c(Br)c1=O` (stereo unspecified), the result in experiment [1], in [2], in experiment [3], in [4], in [5] and in [6] was inactive. The result in [7] and in experiment [8] was inactive.

Take `CS(=O)(=O)c1ccc(C(=O)C2C(=O)CCCC2=O)c([N+](=O)[O-])c1`: the outcome in [1], in experiment [2], in experiment [3], in experiment [4], in experiment [5] and in [6] was inactive. Besides, the molecule was classed as inactive in experiment [9], in experiment [7] and in [8].

With `Clc1nc(Cl)nc(Nc2ccccc2Cl)n1`, the molecule was called inactive in [1], in [2], in experiment [3], in experiment [4], in experiment [5] and in experiment [6]. In addition, the result in experiment [7] and in [8] was inactive.

With `Cc1ccc(N=CN(C)C=Nc2ccc(C)cc2C)c(C)c1`, the outcome in experiment [1], in [2], in experiment [3], in experiment [9], in experiment [7] and in [8] was inactive. Moreover, the results for the AC50 in [4], in [5] and in [6] were 82.4 µM (active), 163 µM (active) and 154 µM (active), respectively.

On to `COC(=O)NC(=S)Nc1ccccc1NC(=S)NC(=O)OC`, for which the results for the AC50 in [1] and in experiment [8] were 26.1 µM (active) and 41.6 µM (active), respectively. The result in [2], in experiment [3], in experiment [4], in [5], in experiment [6] and in experiment [7] was inactive.

`CCOP(=O)(OCC)Oc1nc(Cl)c(Cl)cc1Cl`: the molecule was called inactive in experiment [1], in experiment [2], in experiment [3], in [4], in experiment [5] and in experiment [6]. Further, the outcome in [7] and in experiment [8] was inactive.

Turning to `CC1(C)C(C=C(Cl)Cl)C1C(=O)OC(C#N)c1cccc(Oc2ccccc2)c1` (stereo unspecified), the molecule was classed as inactive in experiment [1], in experiment [2], in experiment [3], in experiment [4], in experiment [5] and in [6]. The call in [7] and in [8] was inactive.

Turning to `CC1(C)CCC(=Cc2ccc(Cl)cc2)C1(O)Cn1cncn1` (stereo unspecified), the outcome in experiment [1], in experiment [2], in experiment [3], in experiment [4], in experiment [5] and in experiment [6] was inactive. The call in experiment [9], in [7] and in [8] was inactive.

For the molecule `OC(c1ccc(Cl)cc1)(c1ccc(Cl)cc1)C(Cl)(Cl)Cl`, the AC50 in [1] was 32.2 µM (active); in experiment [5], 32.2 µM (active); in [6], 68.8 µM (active); in [9], 107 µM (active). Also, the outcome in [2], in [3], in [4], in [7] and in experiment [8] was inactive.

Turning to `CCOc1nc(F)cc2nc(S(=O)(=O)Nc3c(Cl)cccc3Cl)nn12`, the molecule was classed as inactive in experiment [1], in experiment [2], in experiment [3], in experiment [4], in experiment [5] and in experiment [6]. In addition, the molecule was called inactive in [9], in [7] and in experiment [8].
